This is an account of results in ChEMBL document CHEMBL1961873, “Compounds: GSK PKIS; Assays: Nanosyn kinase panel” (2012).

SMILES strings stand for the structures. Where “and” joins values, the source holds several entries; their conditions need not be identical. Equal entries are not always repeated.

Proto-oncogene tyrosine-protein kinase receptor Ret (Homo sapiens), sequence (P07949 whole entry): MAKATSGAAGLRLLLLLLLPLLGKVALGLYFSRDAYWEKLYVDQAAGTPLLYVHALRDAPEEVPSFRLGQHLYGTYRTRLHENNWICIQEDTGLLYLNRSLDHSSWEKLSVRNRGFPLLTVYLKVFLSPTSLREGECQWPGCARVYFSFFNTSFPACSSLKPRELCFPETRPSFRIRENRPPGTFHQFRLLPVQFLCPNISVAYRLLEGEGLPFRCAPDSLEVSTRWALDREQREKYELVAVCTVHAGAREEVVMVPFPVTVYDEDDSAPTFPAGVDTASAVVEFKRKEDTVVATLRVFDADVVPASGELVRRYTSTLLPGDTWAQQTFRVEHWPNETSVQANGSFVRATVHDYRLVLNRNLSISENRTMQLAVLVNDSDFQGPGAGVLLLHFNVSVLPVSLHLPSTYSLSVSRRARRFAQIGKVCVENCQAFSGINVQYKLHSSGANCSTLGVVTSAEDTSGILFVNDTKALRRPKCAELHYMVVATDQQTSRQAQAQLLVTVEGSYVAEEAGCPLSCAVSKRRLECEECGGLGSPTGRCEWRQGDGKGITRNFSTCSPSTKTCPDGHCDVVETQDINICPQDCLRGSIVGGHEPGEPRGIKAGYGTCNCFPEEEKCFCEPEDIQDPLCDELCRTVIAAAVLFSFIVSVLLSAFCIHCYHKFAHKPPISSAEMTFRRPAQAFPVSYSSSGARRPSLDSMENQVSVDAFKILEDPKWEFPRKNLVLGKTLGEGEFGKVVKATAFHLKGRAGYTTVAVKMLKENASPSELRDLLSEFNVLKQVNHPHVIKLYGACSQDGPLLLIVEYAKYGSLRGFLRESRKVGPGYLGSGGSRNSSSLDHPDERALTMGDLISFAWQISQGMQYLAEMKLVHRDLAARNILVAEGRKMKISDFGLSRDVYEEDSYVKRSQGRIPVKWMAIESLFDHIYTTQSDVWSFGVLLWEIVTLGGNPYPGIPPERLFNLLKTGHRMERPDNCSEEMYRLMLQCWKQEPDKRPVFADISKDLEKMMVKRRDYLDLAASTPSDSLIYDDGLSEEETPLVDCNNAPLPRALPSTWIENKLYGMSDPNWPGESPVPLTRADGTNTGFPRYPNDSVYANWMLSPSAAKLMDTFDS

One assay concerns the target Proto-oncogene tyrosine-protein kinase receptor Ret (Homo sapiens) (UniProt P07949). The following applies: at 0.1 µM.
For `COc1ccc(Nc2ncc(-c3ccccc3)o2)cc1OC`, the inhibition came to 6.8%.
Still for that read-out and setting: for `CCS(=O)(=O)c1ccc(OC)c(Nc2ncc(-c3cccc(C(C)=O)c3)o2)c1` the value was 7.26%.
Still for that read-out and setting: the value for `CS(=O)(=O)Nc1ccc(-c2ccc3c(NC(=O)C4CC4)n[nH]c3c2)cc1` was 3.92%; that for `CS(=O)(=O)CCNCc1ccoc1-c1ccc2ncnc(Nc3ccc(OCc4ccccc4)cc3)c2c1` was 3.73%; that for `NS(=O)(=O)c1ccc(N/N=C2\C(=O)Nc3ccc(C(=O)NCc4ccncc4)cc32)cc1` was 11.1%.
The same measure, in the same setting: the value for `CN1CCC(C(=O)Nc2n[nH]c3nc(-c4ccc(O)cc4)c(Br)cc23)CC1` was 7.08% and 5.43%.
Consider `CN1CCN(Cc2ccc(-c3cc4ncnc(Nc5ccc(OCc6cccc(F)c6)c(Cl)c5)c4s3)o2)CC1`, for which the inhibition was 6.83% and 5.69%.
Still for that read-out and setting: for `COc1cc2c(cc1Nc1nc(Nc3cccc(F)c3C(N)=O)c3cc[nH]c3n1)N(C(=O)CN1CCN(C(C)C)CC1)CC2` the value was 1.04%.
With `COc1cccc(-n2ncc3c(N/N=C/c4ccc(C(=O)NCCN(C)C)cc4)ncnc32)c1`, the inhibition is 22.4%.
As for `CN(c1ccc(NC(=O)NCCN2CCOCC2)cc1)c1ccnc(Nc2ccc(CS(C)(=O)=O)cc2)n1`, the inhibition is 16.5%.
In the case of `Cc1nnc(-c2cccc(-c3ccc(C(=O)NCC4CC4)cc3)c2)o1`, the inhibition was found to be 4.13%.
Consider `Cc1cc(O)cc(C)c1/C=C/c1cncc(C(N)=O)c1`, for which the inhibition came to 3.99%.
Same read-out and setting: the value for `FC(F)(F)CNc1nccc(-c2cnn3ncccc23)n1` was 3.97%; that for `NC(=O)c1ccc2c(-c3ccnc(NCCCO)n3)c(-c3ccc(F)cc3)nn2c1` was 5.55%; that for `COc1ccc2ncn(-c3cc(O[C@H](C)c4ccccc4C(F)(F)F)c(C(N)=O)s3)c2c1` was 1.52%.
Turning to `COc1cc(Nc2ncc(-c3ccccc3)o2)cc(OC)c1`, the inhibition turned out to be 7.16%.
On the same count and under the same terms, for `Fc1ccc(Nc2nccc(-c3c(-c4ccc(C(F)(F)F)cc4)nn4ncccc34)n2)cc1F` the value was 4%; for `COc1cc(N2CCN(C(C)C)CC2)ccc1Nc1nc(Nc2cccc(F)c2C(=O)O)c2cc[nH]c2n1`, 4.88%; for `CC1(C)CC(n2cnc(-c3ccc(F)cc3)c2-c2ccnc(N)n2)CC(C)(C)N1`, -0.92%.
The same measure, in the same setting: the value for `COc1cccc(Nc2nccc(-c3cnn4ncccc34)n2)c1` was 1.21%; that for `COc1ccc(-c2nn3ncccc3c2-c2ccnc(Nc3ccc(F)c(F)c3)n2)cc1` was 4.85%.
On the same count and under the same terms, the value for `CNC(=O)c1cncc(/C=C/c2ccccc2C)c1` was 3.93%.
Take `Cn1c(-c2nonc2N)nc2cnccc21`: the inhibition was found to be 2.99%.
Same read-out and setting: for `Nc1ncnc2occ(-c3ccc(NC(=O)Nc4cc(C(F)(F)F)ccc4F)cc3)c12` the value was 85.3% and 84.5%.
Still for that read-out and setting: for `CCOc1ccc2c(-c3ccnc(Nc4cc(OC)cc(C(F)(F)F)c4)n3)cnn2n1` the value was 2.73%.
Same read-out and setting: the value for `O=C1Nc2ccccc2/C1=C1\CCc2cc(O)ccc21` was 23%; that for `O=C(O[C@H]1CN[C@H](C#Cc2cc3ncnc(Nc4ccc5c(ccn5Cc5cc(F)ccc5F)c4)c3s2)C1)N1CCOCC1` was 2.76%.
For the compound `CS(=O)(=O)CCNCc1ccc(-c2ccc3ncnc(Nc4ccc(OCc5cccc(C(F)(F)F)c5)cc4)c3c2)o1`, the inhibition was 3.22%.
On to `N#Cc1cccc(Nc2ncc(-c3ccccc3)o2)c1`, for which the inhibition came out at 2.14%.
Same read-out and setting: for `N#Cc1ccc2c(-c3ccnc(NC4CC4)n3)c(-c3ccc(F)cc3)nn2c1` the value was 5.41%.
The same measure, in the same setting: the value for `CNC(=O)c1sc(-n2cnc3cc(OC)c(OC)cc32)cc1OCc1ccccc1C(F)(F)F` was 1.78%.

A further assay shares this target. Particulars: at 1 µM.
For `COc1ccc(Nc2ncc(-c3ccccc3)o2)cc1OC`, the inhibition amounted to 23.1%.
Still for that read-out and setting: the value for `CCS(=O)(=O)c1ccc(OC)c(Nc2ncc(-c3cccc(C(C)=O)c3)o2)c1` was 33.6%; that for `CS(=O)(=O)Nc1ccc(-c2ccc3c(NC(=O)C4CC4)n[nH]c3c2)cc1` was 6.93%; that for `CS(=O)(=O)CCNCc1ccoc1-c1ccc2ncnc(Nc3ccc(OCc4ccccc4)cc3)c2c1` was 0.18%.
The same measure, in the same setting: the value for `NS(=O)(=O)c1ccc(N/N=C2\C(=O)Nc3ccc(C(=O)NCc4ccncc4)cc32)cc1` was 49.3%.
Consider `CN1CCC(C(=O)Nc2n[nH]c3nc(-c4ccc(O)cc4)c(Br)cc23)CC1`, for which the inhibition is 9.97% and 0.25%.
As for `CN1CCN(Cc2ccc(-c3cc4ncnc(Nc5ccc(OCc6cccc(F)c6)c(Cl)c5)c4s3)o2)CC1`, the inhibition is 13.4% and 14.8%.
With `COc1cc2c(cc1Nc1nc(Nc3cccc(F)c3C(N)=O)c3cc[nH]c3n1)N(C(=O)CN1CCN(C(C)C)CC1)CC2`, the inhibition came out at 5.75%.
The same measure, in the same setting: the value for `COc1cccc(-n2ncc3c(N/N=C/c4ccc(C(=O)NCCN(C)C)cc4)ncnc32)c1` was 66.9%.
Turning to `CN(c1ccc(NC(=O)NCCN2CCOCC2)cc1)c1ccnc(Nc2ccc(CS(C)(=O)=O)cc2)n1`, the inhibition amounted to 58.5%.
For `Cc1nnc(-c2cccc(-c3ccc(C(=O)NCC4CC4)cc3)c2)o1`, the inhibition turned out to be 7.32%.
On the same count and under the same terms, for `Cc1cc(O)cc(C)c1/C=C/c1cncc(C(N)=O)c1` the value was 8.88%; for `FC(F)(F)CNc1nccc(-c2cnn3ncccc23)n1`, 2.84%; for `NC(=O)c1ccc2c(-c3ccnc(NCCCO)n3)c(-c3ccc(F)cc3)nn2c1`, 16.6%.
Same read-out and setting: the value for `COc1ccc2ncn(-c3cc(O[C@H](C)c4ccccc4C(F)(F)F)c(C(N)=O)s3)c2c1` was 4.27%; that for `COc1cc(Nc2ncc(-c3ccccc3)o2)cc(OC)c1` was 8.97%.
In the case of `Fc1ccc(Nc2nccc(-c3c(-c4ccc(C(F)(F)F)cc4)nn4ncccc34)n2)cc1F`, the inhibition was 6.84%.
Still for that read-out and setting: the value for `COc1cc(N2CCN(C(C)C)CC2)ccc1Nc1nc(Nc2cccc(F)c2C(=O)O)c2cc[nH]c2n1` was 5.6%; that for `CC1(C)CC(n2cnc(-c3ccc(F)cc3)c2-c2ccnc(N)n2)CC(C)(C)N1` was -0.44%; that for `COc1cccc(Nc2nccc(-c3cnn4ncccc34)n2)c1` was 17.1%.
In the case of `COc1ccc(-c2nn3ncccc3c2-c2ccnc(Nc3ccc(F)c(F)c3)n2)cc1`, the inhibition was 18.1%.
In the case of `CNC(=O)c1cncc(/C=C/c2ccccc2C)c1`, the inhibition amounted to 6.36%.
On the same count and under the same terms, the value for `Cn1c(-c2nonc2N)nc2cnccc21` was 4.58%; that for `Nc1ncnc2occ(-c3ccc(NC(=O)Nc4cc(C(F)(F)F)ccc4F)cc3)c12` was 90.7% and 88.5%; that for `CCOc1ccc2c(-c3ccnc(Nc4cc(OC)cc(C(F)(F)F)c4)n3)cnn2n1` was 13.2%.
Same read-out and setting: the value for `O=C1Nc2ccccc2/C1=C1\CCc2cc(O)ccc21` was 66.3%; that for `O=C(O[C@H]1CN[C@H](C#Cc2cc3ncnc(Nc4ccc5c(ccn5Cc5cc(F)ccc5F)c4)c3s2)C1)N1CCOCC1` was 4.91%; that for `CS(=O)(=O)CCNCc1ccc(-c2ccc3ncnc(Nc4ccc(OCc5cccc(C(F)(F)F)c5)cc4)c3c2)o1` was 2.84%.
Take `N#Cc1cccc(Nc2ncc(-c3ccccc3)o2)c1`: the inhibition is 3.79%.
Same read-out and setting: the value for `N#Cc1ccc2c(-c3ccnc(NC4CC4)n3)c(-c3ccc(F)cc3)nn2c1` was 8.1%; that for `CNC(=O)c1sc(-n2cnc3cc(OC)c(OC)cc32)cc1OCc1ccccc1C(F)(F)F` was 9.67%.

For orientation: inhibition means the drop in the measured response relative to a control, in per cent.
